Data reported in the supplement of paper PMC12808144.
Unmarked numbers belong to inactive results.

System: Mel-DCC-11-R
Test: cell viability relative to DMSO control (fraction of DMSO control); higher = less cytotoxic, active = 0.8 or less
Details: 1 µM; 120 h; vemurafenib co-treatment 0 µM
Description: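 Same 315-drug TargetMol library at 1 µM in duplicate, 120 h, ATPlite luminescence normalised to DMSO controls, on the vemurafenib-resistant subline Mel-DCC-11-R cultured alone or with 8 µM vemurafenib co-treatment (Mel-DCC-11-R + V).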

Q: Which cell viability does the source give for CCN(CC)CCNC(=O)c1c(C)[nH]c(/C=C2\C(=O)Nc3ccc(F)cc32)c1C [Sunitinib] here?
A: 1.16

Q: For Nc1nc(F)nc2c1ncn2[C@@H]1O[C@H](COP(=O)(O)O)[C@@H](O)[C@@H]1O [Fludarabine Phosphate], which cell viability is on record?
A: 1.07

Q: Which cell viability does the source give for CC[C@@H]1C(=O)N(C)c2cnc(Nc3ccc(C(=O)N[C@H]4CC[C@H](N5CCN(CC6CC6)CC5)CC4)cc3OC)nc2N1C(C)C [Volasertib] here?
A: 1

Q: For O=c1cc(-c2ccc(O)cc2)oc2cc(O)cc(O)c12 [Apigenin], which cell viability is on record?
A: 0.972

Q: For COC(=O)c1ccc2c(c1)NC(=O)/C2=C(\Nc1ccc(N(C)C(=O)CN2CCN(C)CC2)cc1)c1ccccc1 [Nintedanib], which cell viability is on record?
A: 1.01

Q: Which cell viability does the source give for NC(=O)c1ncn([C@@H]2O[C@H](CO)[C@@H](O)[C@H]2O)c1N [AICAR (Acadesine)] here?
A: 1.12

Q: CC[C@]1(O)C[C@@H]2C[N@@](CCc3c([nH]c4ccccc34)[C@@](C(=O)OC)(c3cc4c(cc3OC)N(C)[C@H]3[C@@](O)(C(=O)OC)[C@H](OC(C)=O)[C@]5(CC)C=CCN6CC[C@]43[C@@H]65)C2)C1.O=S(=O)(O)O [Vinblastine sulfate] was tested. Which cell viability did it give?
A: 0.488 (active)

Q: CC(C)C[C@H](NC(=O)[C@H](Cc1ccccc1)NC(=O)c1cnccn1)B(O)O [Bortezomib] was tested. Which cell viability did it give?
A: 0.0464 (active)

Q: How did the cell viability turn out when CC(=O)Nc1cccc(-n2c(=O)n(C3CC3)c(=O)c3c(Nc4ccc(I)cc4F)n(C)c(=O)c(C)c32)c1 [Trametinib] was run?
A: 0.206 (active)

Q: How did the cell viability turn out when NC(=O)NO [Hydroxyurea] was run?
A: 1.09

Q: Which cell viability does the source give for CN(C)CCOc1ccc(/C(=C(/CCCl)c2ccccc2)c2ccccc2)cc1.O=C(O)CC(O)(CC(=O)O)C(=O)O [Toremifene citrate] here?
A: 0.981

Q: With CNC(=O)c1ccc(N2C(=S)N(c3ccc(C#N)c(C(F)(F)F)c3)C(=O)C2(C)C)cc1F [Enzalutamide] as the compound, how does the cell viability read?
A: 0.889

Q: How did the cell viability turn out when CCNC(=O)[C@@H]1CCCN1C(=O)[C@H](CCCN=C(N)N)NC(=O)[C@H](CC(C)C)NC(=O)[C@@H](CC(C)C)NC(=O)[C@H](Cc1ccc(O)cc1)NC(=O)[C@H](CO)NC(=O)[C@H](Cc1c[nH]c2ccccc12)NC(=O)[C@H](Cc1cnc[nH]1)NC(=O)[C@@H]1CCC(=O)N1 [Leuprorelin Acetate] was run?
A: 0.854

Q: For CCc1cnn2c(NCc3ccc[n+]([O-])c3)cc(N3CCCC[C@H]3CCO)nc12 [Dinaciclib], which cell viability is on record?
A: 0.062 (active)

Q: For CC(C)C[C@H](NC(=O)CNC(=O)c1cc(Cl)ccc1Cl)B(O)O [Ixazomib], which cell viability is on record?
A: 0.13 (active)

Q: For CCN(CC)C(=S)SSC(=S)N(CC)CC [Disulfiram], which cell viability is on record?
A: 0.442 (active)

Q: How did the cell viability turn out when CNC(=O)c1cc(Oc2ccc(NC(=O)Nc3ccc(Cl)c(C(F)(F)F)c3)c(F)c2)ccn1 [Regorafenib] was run?
A: 0.909

Q: Which cell viability does the source give for O=C([O-])CCCc1ccccc1.[Na+] [Sodium Phenylbutyrate] here?
A: 1

Q: For Cl.N=C1CCCN1Cc1[nH]c(=O)[nH]c(=O)c1Cl [Tipiracil hydrochloride], which cell viability is on record?
A: 0.816

Q: CC[C@@]1(O)C(=O)OCc2c1cc1n(c2=O)Cc2cc3cc(O)ccc3nc2-1 [10-Hydroxycamptothecin] was tested. Which cell viability did it give?
A: 0.478 (active)

Same assay, conditions: 1 µM; 120 h; vemurafenib co-treatment 8 µM

Q: How did the cell viability turn out when CCN(CC)CCNC(=O)c1c(C)[nH]c(/C=C2\C(=O)Nc3ccc(F)cc32)c1C [Sunitinib] was run?
A: 0.564 (active)

Q: Nc1nc(F)nc2c1ncn2[C@@H]1O[C@H](COP(=O)(O)O)[C@@H](O)[C@@H]1O [Fludarabine Phosphate] was tested. Which cell viability did it give?
A: 1.16

Q: How did the cell viability turn out when CC[C@@H]1C(=O)N(C)c2cnc(Nc3ccc(C(=O)N[C@H]4CC[C@H](N5CCN(CC6CC6)CC5)CC4)cc3OC)nc2N1C(C)C [Volasertib] was run?
A: 0.664 (active)

Q: For O=c1cc(-c2ccc(O)cc2)oc2cc(O)cc(O)c12 [Apigenin], which cell viability is on record?
A: 0.991

Q: COC(=O)c1ccc2c(c1)NC(=O)/C2=C(\Nc1ccc(N(C)C(=O)CN2CCN(C)CC2)cc1)c1ccccc1 [Nintedanib] was tested. Which cell viability did it give?
A: 0.803

Q: NC(=O)c1ncn([C@@H]2O[C@H](CO)[C@@H](O)[C@H]2O)c1N [AICAR (Acadesine)] was tested. Which cell viability did it give?
A: 1.21

Q: For CC[C@]1(O)C[C@@H]2C[N@@](CCc3c([nH]c4ccccc34)[C@@](C(=O)OC)(c3cc4c(cc3OC)N(C)[C@H]3[C@@](O)(C(=O)OC)[C@H](OC(C)=O)[C@]5(CC)C=CCN6CC[C@]43[C@@H]65)C2)C1.O=S(=O)(O)O [Vinblastine sulfate], which cell viability is on record?
A: 0.252 (active)

Q: With CC(C)C[C@H](NC(=O)[C@H](Cc1ccccc1)NC(=O)c1cnccn1)B(O)O [Bortezomib] as the compound, how does the cell viability read?
A: 0.048 (active)

Q: Which cell viability does the source give for CC(=O)Nc1cccc(-n2c(=O)n(C3CC3)c(=O)c3c(Nc4ccc(I)cc4F)n(C)c(=O)c(C)c32)c1 [Trametinib] here?
A: 0.165 (active)

Q: With NC(=O)NO [Hydroxyurea] as the compound, how does the cell viability read?
A: 0.655 (active)

Q: CN(C)CCOc1ccc(/C(=C(/CCCl)c2ccccc2)c2ccccc2)cc1.O=C(O)CC(O)(CC(=O)O)C(=O)O [Toremifene citrate] was tested. Which cell viability did it give?
A: 1.19

Q: CNC(=O)c1ccc(N2C(=S)N(c3ccc(C#N)c(C(F)(F)F)c3)C(=O)C2(C)C)cc1F [Enzalutamide] was tested. Which cell viability did it give?
A: 1.09

Q: Which cell viability does the source give for CCNC(=O)[C@@H]1CCCN1C(=O)[C@H](CCCN=C(N)N)NC(=O)[C@H](CC(C)C)NC(=O)[C@@H](CC(C)C)NC(=O)[C@H](Cc1ccc(O)cc1)NC(=O)[C@H](CO)NC(=O)[C@H](Cc1c[nH]c2ccccc12)NC(=O)[C@H](Cc1cnc[nH]1)NC(=O)[C@@H]1CCC(=O)N1 [Leuprorelin Acetate] here?
A: 0.919

Q: How did the cell viability turn out when CCc1cnn2c(NCc3ccc[n+]([O-])c3)cc(N3CCCC[C@H]3CCO)nc12 [Dinaciclib] was run?
A: 0.0642 (active)

Q: How did the cell viability turn out when CC(C)C[C@H](NC(=O)CNC(=O)c1cc(Cl)ccc1Cl)B(O)O [Ixazomib] was run?
A: 0.0834 (active)

Q: For CCN(CC)C(=S)SSC(=S)N(CC)CC [Disulfiram], which cell viability is on record?
A: 0.108 (active)

Q: With CNC(=O)c1cc(Oc2ccc(NC(=O)Nc3ccc(Cl)c(C(F)(F)F)c3)c(F)c2)ccn1 [Regorafenib] as the compound, how does the cell viability read?
A: 0.82

Q: Which cell viability does the source give for O=C([O-])CCCc1ccccc1.[Na+] [Sodium Phenylbutyrate] here?
A: 1.07

Q: With Cl.N=C1CCCN1Cc1[nH]c(=O)[nH]c(=O)c1Cl [Tipiracil hydrochloride] as the compound, how does the cell viability read?
A: 0.877

Q: For CC[C@@]1(O)C(=O)OCc2c1cc1n(c2=O)Cc2cc3cc(O)ccc3nc2-1 [10-Hydroxycamptothecin], which cell viability is on record?
A: 0.249 (active)
